Test [1] can be described thus: optical density shifts of acrAB sulA E. coli – strain DRC41, OD650, 48 h, E. coli filamentation inducer project, primary screen (AID 1152).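 Further: E. coli MC1000 strain DRC41 lacking acrAB efflux pump and sulA.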 To be noted: higher = more signal, called active from +8 up or from −8 down.
Test [2] in a line: probe aLefty1 binding on compound microarray – biochemical, small-molecule microarray, 635/667 nm fluorescence, primary screen (AID 1153).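 Further: score merges spot fluorescence with signal-to-noise ratio from the scanned slide images.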 To be noted: higher = more signal.
Test [3] is described as follows: plasmodial surface anion channel blockers, osmotic lysis – cell-based, P. falciparum Indochina, OD700, 1 h, primary screen (AID 1154). Conditions: P. falciparum Indochina infected RBC osmotic lysis, higher = more signal, called active from +8 up or from −8 down.
The nature of test [4]: plasmodial surface anion channel blockers, osmotic lysis – cell-based, P. falciparum Indochina, OD700, 2 h, primary screen (AID 1155).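 Further: lysis reports solute entry through the parasite surface anion channel PSAC.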 Conditions: P. falciparum Indochina infected erythrocytes, higher = more signal, called active from +8 up or from −8 down.
Test [5] is described as follows: changes in parasitized red cell lysis, either direction – P. falciparum Indochina, OD700, 3 h, PSAC antagonist project, primary screen (AID 1156). Conditions: P. falciparum-infected erythrocytes, osmotic lysis, higher = more signal, called active from +8 up or from −8 down.
Test [6] in a line: plasmodial surface anion channel blockers, osmotic lysis – cell-based, P. falciparum Indochina, OD700, 18 h, primary screen (AID 1157). To be noted: P. falciparum Indochina infected erythrocytes, osmotic lysis OD700, 18 h; higher = more signal, called active from +8 up or from −8 down.
The nature of test [7]: S6 kinase pathway phospho-S6 level changes – cell-based, A549, cytoblot, luminescence, serum-stimulated, primary screen (AID 1158).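 Further: serum-stimulated A549 lung adenocarcinoma cells; signal is phosphorylated S6 detected by cytoblot immunostaining with HRP secondary.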 Conditions: 5 h, higher = more signal.
The target in test [8] is NADPH oxidase 2 (Homo sapiens) (UniProt P04839). Briefly: compounds shifting NOX2 Amplex Red fluorescence – cell-based, HEK293-NOX2, PMA-stimulated, NOX inhibitor project, primary screen (AID 1159). Further: test concentration not given here. To be noted: 45 min, higher = more signal, called active from +8 up or from −8 down.
Test [9] has as its target NADPH oxidase 4 (Homo sapiens) (UniProt Q9NPH5). The experiment in a line: compounds shifting NOX4 Amplex Red fluorescence – cell-based, HEK293-NOX4, tetracycline-induced, NOX inhibitor project, primary screen (AID 1160). Conditions: HEK293-NOX4, Amplex Red H2O2 fluorescence, 45 min; higher = more signal, called active from +8 up or from −8 down.
Test [10] addresses NADPH oxidase 5 (Homo sapiens) (UniProt Q96PH1). Briefly: compounds shifting NOX5 Amplex Red fluorescence – cell-based, HEK293-NOX5, NOX inhibitor project, primary screen (AID 1161). To be noted: HEK293-NOX5, ionomycin, 45 min, higher = more signal.
The nature of test [11]: compound effects on lung adenocarcinoma cell viability – A549, calcein-AM fluorescence, 48 h, basal, profiling panel (AID 1162). Further: test concentration not given here. Conditions: higher = more signal.
A short description of test [12]: compound effects on differentiated 3T3-L1 adipocyte viability – cell-based, 3T3-L1 adipocytes, calcein-AM fluorescence, 48 h, basal, profiling panel (AID 1163). Further: test concentration not given here. To be noted: 3T3-L1 adipocytes viability, higher = more signal.
The nature of test [13]: compound effects on hepatocellular carcinoma cell viability – HepG2, calcein-AM fluorescence, 48 h, basal, profiling panel (AID 1164). Further: test concentration not given here. Conditions: higher = more signal.
Test [14] can be described thus: compound effects on multiple myeloma cell viability – MM1S, calcein-AM fluorescence, 48 h, basal, profiling panel (AID 1165). Further: test concentration not given here. Conditions: higher = more signal.
Test [15] is described as follows: calcein-AM signal in unstimulated myeloma cells – cell-based, calcein-AM fluorescence, 48 h, PK04 Diversity Set, profiling panel (AID 1166).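 Further: cells grown under basal conditions without added stimulus; test concentration not given here.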 Conditions: RPMI8226 myeloma viability, higher = more signal.
Test [16] is described as follows: JC-1 mitochondrial signal, unstimulated HepG2 cells – cell-based, JC-1 fluorescence, 24 h, 100 nL compound, profiling panel (AID 1167). Further: test concentration not given here. To be noted: HepG2 mitochondrial potential, higher = more signal.
Test [17] in a line: JC-1 mitochondrial signal, unstimulated adipocytes – cell-based, JC-1 fluorescence, 3T3-L1 adipocytes, 24 h, 100 nL compound, profiling panel (AID 1168). Further: test concentration not given here. Conditions: JC-1 mitochondrial fluorescence, higher = more signal, called active from +8 up or from −8 down.
Test [18] is described as follows: JC-1 mitochondrial signal, unstimulated myeloma cells – cell-based, JC-1 fluorescence, RPMI8226, 24 h, 100 nL compound, profiling panel (AID 1169). Further: test concentration not given here. Conditions: JC-1 mitochondrial potential fluorescence, higher = more signal.
A short description of test [19]: JC-1 mitochondrial signal, unstimulated MM1S myeloma – cell-based, JC-1 fluorescence, 24 h, 100 nL compound, profiling panel (AID 1170). Further: test concentration not given here. To be noted: MM1S mitochondrial potential, higher = more signal.
Test [20] is described as follows: resazurin metabolic signal in A549 cells – cell-based, resazurin fluorescence, 24 h, PK04 Diversity Set, profiling panel (AID 1171). Further: test concentration not given here. To be noted: A549 viability, higher = more signal, called active from +8 up or from −8 down. (Resazurin is reduced to fluorescent resorufin, in cell work by metabolically active cells.)

Molecules are shown by their SMILES. Calls of active or inactive are those of the source.

Chain of NADPH oxidase 2 (Homo sapiens) (P04839 whole entry, looked up): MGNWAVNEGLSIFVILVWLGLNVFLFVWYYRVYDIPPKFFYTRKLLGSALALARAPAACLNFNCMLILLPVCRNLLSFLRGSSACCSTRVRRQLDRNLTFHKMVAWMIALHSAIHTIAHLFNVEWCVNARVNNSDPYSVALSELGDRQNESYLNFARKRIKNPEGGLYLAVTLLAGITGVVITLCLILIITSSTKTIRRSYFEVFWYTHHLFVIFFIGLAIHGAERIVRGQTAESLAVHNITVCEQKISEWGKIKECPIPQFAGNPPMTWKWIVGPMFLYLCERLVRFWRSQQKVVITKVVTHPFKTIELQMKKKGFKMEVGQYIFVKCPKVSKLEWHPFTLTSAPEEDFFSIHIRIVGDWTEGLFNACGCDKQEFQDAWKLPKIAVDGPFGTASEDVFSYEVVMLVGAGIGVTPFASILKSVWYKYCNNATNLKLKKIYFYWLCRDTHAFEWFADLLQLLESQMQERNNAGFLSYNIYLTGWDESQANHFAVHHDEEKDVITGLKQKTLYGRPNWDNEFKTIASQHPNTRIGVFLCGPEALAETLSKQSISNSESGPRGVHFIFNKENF
Chain of NADPH oxidase 4 (Homo sapiens) (Q9NPH5 whole entry, looked up): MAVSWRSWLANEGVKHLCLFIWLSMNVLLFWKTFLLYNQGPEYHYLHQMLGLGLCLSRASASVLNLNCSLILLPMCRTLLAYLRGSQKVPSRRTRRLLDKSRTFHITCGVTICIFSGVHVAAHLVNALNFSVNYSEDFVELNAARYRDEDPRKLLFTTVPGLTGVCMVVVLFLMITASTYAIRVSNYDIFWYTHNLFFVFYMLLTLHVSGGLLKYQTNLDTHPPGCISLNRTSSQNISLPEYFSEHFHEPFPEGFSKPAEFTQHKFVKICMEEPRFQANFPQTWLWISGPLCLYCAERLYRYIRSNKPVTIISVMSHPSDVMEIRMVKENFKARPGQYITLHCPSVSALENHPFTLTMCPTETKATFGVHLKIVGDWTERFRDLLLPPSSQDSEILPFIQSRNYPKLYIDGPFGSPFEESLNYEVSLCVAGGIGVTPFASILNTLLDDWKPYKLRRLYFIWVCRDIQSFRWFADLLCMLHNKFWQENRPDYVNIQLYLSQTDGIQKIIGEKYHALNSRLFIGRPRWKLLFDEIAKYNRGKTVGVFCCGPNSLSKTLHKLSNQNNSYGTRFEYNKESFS
Chain of NADPH oxidase 5 (Homo sapiens) (Q96PH1 whole entry, looked up): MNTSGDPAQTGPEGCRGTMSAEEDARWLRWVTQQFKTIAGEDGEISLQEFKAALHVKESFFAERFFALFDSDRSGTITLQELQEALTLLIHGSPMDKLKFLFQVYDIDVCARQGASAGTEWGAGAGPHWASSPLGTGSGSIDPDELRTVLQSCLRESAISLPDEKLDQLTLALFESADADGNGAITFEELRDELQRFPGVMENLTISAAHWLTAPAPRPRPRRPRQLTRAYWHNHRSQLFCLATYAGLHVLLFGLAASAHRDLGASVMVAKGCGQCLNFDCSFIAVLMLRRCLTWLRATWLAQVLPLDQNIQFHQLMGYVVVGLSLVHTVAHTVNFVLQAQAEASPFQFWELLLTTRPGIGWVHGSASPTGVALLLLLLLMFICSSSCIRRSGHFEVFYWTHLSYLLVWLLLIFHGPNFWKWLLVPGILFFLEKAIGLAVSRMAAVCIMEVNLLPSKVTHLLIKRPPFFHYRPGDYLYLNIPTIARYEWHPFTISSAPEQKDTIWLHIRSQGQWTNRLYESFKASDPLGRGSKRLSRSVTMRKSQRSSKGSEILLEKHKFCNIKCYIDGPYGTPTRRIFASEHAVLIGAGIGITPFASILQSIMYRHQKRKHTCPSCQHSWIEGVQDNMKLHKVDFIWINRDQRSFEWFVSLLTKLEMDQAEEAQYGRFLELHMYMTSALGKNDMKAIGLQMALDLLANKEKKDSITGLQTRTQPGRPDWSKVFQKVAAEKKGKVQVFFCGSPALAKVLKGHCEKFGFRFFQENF

For `C=CCOC(=O)[C@H]1[C@@H]2C(=O)O[C@@H](c3ccccc3)[C@@H](c3ccccc3)N2[C@@H](c2ccc(OCCOC(=O)[C@H]3C[C@H]4C(=O)N[C@@H](Cc5ccccc5)C(=O)N4[C@H]3c3cccc(OCCO)c3)cc2)[C@]12C(=O)Nc1ccc(I)cc12`, the z-score is -0.386 (inactive) in [1]; 0.977 (inactive) in [3]; 0.856 (inactive) in [4]; -0.874 (inactive) in [5]; 0.84 (inactive) in test [6]; -0.28 in [7]. The z-score in test [8] was 2.07 (inactive); in test [9], 1.35 (inactive); in test [10], 1.52; in [11], -0.894; in [12] it was -0.532; in test [13], 0.933. The z-score is -0.234 in test [14]; -0.766 in test [15]; -1.54 in [16]; -0.346 (inactive) in test [17]; -0.713 in [18]; -1.41 in test [19]. The z-score in [20] is -0.461 (inactive). Also, the composite z-score in test [2] is 1.29.

In the case of `COC(=O)[C@@]1(Cc2ccccc2)[C@H]2c3cc(C(=O)N4CCCC4)n(Cc4cc(F)cc5c4OCOC5)c3C[C@H]2CN1C(=O)c1ccccc1`, the z-score in [1] is -1.14 (inactive); in [3], 2.98 (inactive); in test [4], 0.589 (inactive); in test [5] it was 0.804 (inactive); in test [6] it was 0.715 (inactive); in [7], -0.163. Besides, the z-score is 0.768 (inactive) in test [8]; 0.0378 (inactive) in test [9]; -0.652 in test [10]; -0.927 in [11]; -0.888 in [12]; 0.162 in test [13]. Also, the z-score in test [14] is 0.464; in [15] it was -0.0133; in [16], 3.48; in test [17], 0.0248 (inactive); in test [18], -0.0359; in test [19], -0.977. Moreover, in [20], the z-score was -0.522 (inactive). The molecule also yielded a composite z-score in [2] of 0.0752.

Turning to `CC(C)(C)OC(=O)CC[C@]1(C(=O)N2CCOCC2)N=C(c2ccc(OCCCO)cc2)O[C@H]1c1ccccc1`, the z-score in [1] is 1.12 (inactive); in test [3], 22.9 (active); in [4], 5.18 (inactive); in [5], 1.05 (inactive); in test [6] it was 0.815 (inactive); in test [7] it was -0.208. For the same molecule, the z-score is -0.291 (inactive) in test [8]; -0.457 (inactive) in test [9]; -0.474 in test [10]; 0.134 in test [11]; 0.233 in [12]; 1.01 in test [13]. In addition, the z-score in test [14] is 1.38; in test [15], 0.0928; in [16], 0.839; in test [17] it was 0.453 (inactive); in [18], 0.0149; in test [19], -0.703. Moreover, the z-score in test [20] is -0.743 (inactive). The same molecule displayed a composite z-score in test [2] of 0.0468.

For `NC(=O)NCC#Cc1ccc2c(c1)[C@]1(C(=O)N2)[C@H](C(=O)O)[C@H]2C(=O)O[C@H](c3ccccc3)[C@H](c3ccccc3)N2[C@@H]1c1ccccc1OCCO`, the z-score in test [1] is 3.32 (inactive); in test [3] it was -1.21 (inactive); in [4], -1.81 (inactive); in test [5], -3.99 (inactive); in test [6], -2.67 (inactive); in [7] it was 2.78. For the same molecule, the z-score in test [8] is 2.1 (inactive); in [9], 0.786 (inactive); in test [10], -0.188; in test [11], 0.789; in test [12], 1.03; in [13], 0.728. The z-score was 1.33 in test [14]; 1.35 in test [15]; -0.867 in [16]; -0.377 (inactive) in test [17]; -0.0612 in [18]; 0.997 in test [19]. Besides, in [20], the z-score was 0.877 (inactive). Also, in test [2], the composite z-score came to 0.73.

With `CO[C@H]1O[C@H](CO)[C@@H](OC(=O)c2ccc(Br)cc2)[C@@H]2OC(=O)[C@@H](Cc3ccc4ccccc4c3)C/C=C/C[C@H](Cc3ccc4ccccc4c3)C(=O)O[C@@H]12`, the z-score in test [1] is 0.689 (inactive); in test [3], 2.52 (inactive); in test [4], -0.503 (inactive); in test [5] it was -1.15 (inactive); in test [6], -2.1 (inactive); in test [7], 1.74. In addition, the z-score in [8] is 1.76 (inactive); in test [9] it was 0.00292 (inactive); in test [10], -1.77; in [11], 1.12; in test [12], 1.26; in test [13] it was 0.564. The z-score is -0.0385 in test [14]; -0.21 in test [15]; -0.122 in [16]; 0.497 (inactive) in [17]; -0.299 in [18]; -0.179 in test [19]. The z-score in test [20] was -1.41 (inactive). Besides, the composite z-score in [2] is -0.113.

Source of the values: PubChem BioAssay.
